TDP1 cell noCPT – qHTS for Inhibitors of human tyrosyl-DNA phosphodiesterase 1 (TDP1): qHTS in cells in absence of CPT. DT40 Tdp1-/- hTDP1 cells, no CPT, ATP luminescence, 48 h. Potency, µM (doses to about 46.2 µM), inactives show at the highest dose activity change, negative = growth inhibition, usual class: inhibitors. 420,000 tested, 15% active. AID 686978, 2013; also: potency is read from the fitted curve at half-maximal effect; nearly all actives have a fitted effect of over 55% in size
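Growth of hTDP1-complemented DT40 Tdp1-knockout cells is measured by ATP luminescence after at least 48 hr compound exposure at 37 °C, with DMSO substituting for the 20 nM CPT used in the parallel screen.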
DT40 TDP1 CPT – qHTS for Inhibitors of human tyrosyl-DNA phosphodiesterase 1 (TDP1): qHTS in cells in presence of CPT | chicken DT40 Tdp1-/-;hTDP1 cells + 20 nM CPT, ATP luminescence, 48 h | Potency, µM (titrated, usually from 46.2 µM), for inactives: top-dose activity change, negative = growth inhibition, hits mostly inhibitors | 420,000 tested, 12% active; also: potency is read from the fitted curve at half-maximal effect; nearly all actives have a fitted effect of over 55% in size
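Chicken DT40 Tdp1-/- cells stably complemented with human TDP1 were seeded at 400 cells/well in medium containing 20 nM camptothecin, exposed to pin-transferred compounds, and grown at 37 °C for at least 48 hr. Viability was read as ATP luminescence.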
ELG1 DNA repair – qHTS screen for small molecules that inhibit ELG1-dependent DNA repair in human embryonic kidney (HEK293T) cells expressing luciferase-tagged ELG1. Potency, µM (titrated, usually from 46.1 µM), for inactives: at the top dose activity change, negative = inhibition, hits mostly inhibitors. AID 504467, 2011. 330,000 tested, 2.3% active. HEK293T ELG1-luciferase reporter, luminescence, 16 h; DNA damage induced by 5-fluorouridine; also: potency is read from the fitted curve at half-maximal effect; nearly all actives have a fitted effect of over 55% in size
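Reporter activity after DNA damage by 5-fluorouridine is monitored. Compound-treated cells incubate 16 hr at 37 °C, then ONE-Glo is added for 30 min before luminescence reading.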
HT1080-NT tox – qHTS for induction of synthetic lethality in tumor cells producing 2HG: qHTS for the HT-1080-NT fibrosarcoma cell line; HT-1080-NT fibrosarcoma viability, CellTiter-Glo ATP luminescence, 48 h; Potency, µM (doses to about 46.1 µM), for the others: at the top dose activity, negative = less viability, actives largely listed as cytotoxic; 360,000 tested, 1.6% active; AID 686970, 2013;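 also: NT is the 2HG producing partner of a matched IDH1 knockdown line; potency is read from the fitted curve at half-maximal effect; 0% = DMSO-treated cells and -100% = media-only wells without cells; nearly all actives have a fitted effect of over 55% in size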
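Compounds were tested in concentration-response format on HT-1080-NT cells for 48 hours at 37 degrees C. Cell viability came from CellTiter-Glo luminescence; curves were classified by r2, response magnitude and activity.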
HT1080 IDH1KD tx – qHTS for induction of synthetic lethality in tumor cells producing 2HG: qHTS for the HT-1080-IDH1KD cell line | 360,000 tested, 2% active | HT-1080 IDH1 knockdown viability, ATP luminescence, 48 h | Potency, µM (highest dose often 46.1 µM), inactives show top-dose activity, negative = toxicity, usual class: cytotoxic;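 also: potency is read from the fitted curve at half-maximal effect; 0% = DMSO wells and -100% = cell-free medium wells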
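After a 2 h attachment period, IDH1KD HT-1080 cells took pin-transferred compound for 48 h at 37 °C; ATP-based luminescence after 10 min room-temperature reagent incubation reported viability.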
IL-1B inflam inh – qHTS for Inhibitors of Inflammasome Signaling: IL-1-beta AlphaLISA Primary Screen | THP-1 LPS/ATP IL-1B secretion, AlphaLISA, 16 h; active compounds read low | activity change, % at 57.5 µM | 360,000 tested, 4.7% active; in the data active = activity change below about -50%; inconclusive = mostly about -30% to -49%
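Secreted IL-1B measured by AlphaLISA bead assay after 16 h compound exposure of THP-1 cells; compounds (final up to 57.5 uM) added 1 h before LPS (250 ng/mL) and ATP (1.25 mM) stimulation; lower signal means less secretion.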
* hit, by the source's call; ? = inconclusive; · = no result given; [ ] = another dose, or the depositor's remark. Only some compounds are listed: those with a hit (about 19% of all), similar ones and a draw of the others. Unless noted, calls follow the shape of the dose curve; as a rule, active = well fitted curve in the direction sought with a large enough effect; inconclusive = small, poorly fitted or top-dose-only effect, or another doubt; inactive = no such curve, though single readings can be large; an effect the other way counts as inactive or inconclusive. Unless noted, % is scaled to controls: 0 for no effect and ±100 for the full control effect.

SMILES	TDP1 cell noCPT	DT40 TDP1 CPT	ELG1 DNA repair	HT1080-NT tox	HT1080 IDH1KD tx	IL-1B inflam inh
C#CCOCCOCCOCCNc1nc(N2CCN(C(=O)CCCCCCCCCCNC(=O)[C@H](CCCCN)n3cc(CCO)nn3)CC2)nc(N2CCN(C(=O)CCCCCCCCCCNC(=O)[C@H](CCCN=C(N)N)n3cc(C[C@@H](C)CC)nn3)CC2)n1	?	?	?	?	?	-98*
CCCN1C(C(=O)c2ccccc2)=C(OC(=O)COc2ccccc2)c2ccccc2S1(=O)=O	4.1µM*	4.1µM*	·	·	·	·
Cc1ccc(S(=O)(=O)c2nc(-c3ccccc3Cl)oc2N(C)C)cc1	10µM*	7.3µM*	?	?	?	34
O=C(OCCCOC(=O)c1ccccc1O)c1ccccc1O	·	·	-1%	·	·	·
CCc1ccc(C(=O)C(C)OC(=O)c2nn(C)c(=O)c3ccccc23)cc1 (stereo not given)	-21%	-22%	-17%	-1%	2%	2
COc1cccc([C@@H]2Oc3ccc(OC)cc3C(=O)[C@H]2O)c1	12µM*	6.5µM*	?	?	-16%	22
O=C1C=C(c2ccccc2)C(=O)N1Nc1ccccc1	5.8µM*	4.1µM*	?	-5%	?	-101*
CC1(c2ccccc2)NC(=O)N(CC(=O)Nc2ccc([N+](=O)[O-])cc2)C1=O (stereo not given)	?	26µM*	-6%	?	?	-12
COc1cccc(OC)c1C(=O)NCc1ccco1	-15%	0%	·	14%	12%	23
O=C1c2ccc(Cl)cc2S(=O)(=O)c2cccc(C(=O)N3CCN(c4ncc(Br)cn4)CC3)c21	21µM*	?	?	10%	17%	?
COc1ccc(OC)c2[nH]c(=O)c(CCNS(=O)(=O)c3ccc(F)cc3)cc12	-17%	-1%	4%	9%	0%	12
COc1ccccc1-c1cn[nH]c1-c1ccc(OCc2ccccc2F)cc1O	15µM*	18µM*	-16%	?	?	-101*
Cc1cccc(C)c1NC(=S)N1CCCN(Cc2ccc(F)cc2)C1	?	0%	?	-27%	-14%	-51*
O=C1c2cccc3cc([N+](=O)[O-])cc(c23)C(=O)N1CCN1CCCC1	0.13µM*	0.21µM*	?	?	2.3µM*	-98*
Oc1[nH]c2c(Cl)cc(Cl)cc2c1N=NC(=S)NCC1CCCO1 (stereo not given)	4.6µM*	3.7µM*	?	-8%	-15%	53
O=C(NNC(=O)c1cc(Cl)nc2ccccc12)c1ccccc1F	-23%	12%	1%	-27%	-2%	0
CCOc1ccc(S(=O)(=O)N2CCN(C(=O)CCOc3ccccc3C)CC2)cc1	18µM*	?	?	-4%	-11%	-12
Cc1ccc2[nH]c(C(=O)N3CCc4c(cnc(C)c4CNC(=O)c4ccccc4F)C3)cc2c1	-17%	19%[9.04 µM]	·	·	·	·
O=C(N/N=C/c1c(O)n(-c2ccccc2Cl)c(=O)c2ccccc12)c1cccnc1	-26%	?	-15%	6.5µM*	9.2µM*	14
CCCCOC(=O)c1ccc(N/C(=N\S(=O)(=O)c2ccccc2)c2ccccc2)cc1	?	5%	?	?	?	-54*
Cc1c(C)n(C(=O)CN2CCN(c3ccccn3)CC2)c2ccccc12	12µM*	?	-12%	-4%	-8%	20
CCCCNC(=O)CS(=O)Cc1nc(-c2cccc(C)c2)oc1C (stereo not given)	-19%	-17%	-5%	-1%	-9%	-5
O=[N+]([O-])c1ccc(/C=N/N=C/c2ccc([N+](=O)[O-])o2)o1	0.73µM*	0.29µM*	?	4.6µM*	2.9µM*	-101*
Cc1ccc2occ(CC(=O)Nc3ccc(S(N)(=O)=O)cc3)c2c1	-14%	6%	·	·	·	·
Cc1cccc(NC(=O)NC2CCCCCCC2)c1C	3%	-28%	?	-2%	1%	-7
SMILES	TDP1 cell noCPT	DT40 TDP1 CPT	ELG1 DNA repair	HT1080-NT tox	HT1080 IDH1KD tx	IL-1B inflam inh
CCCn1c(=O)n(C)c(=O)c2c(SCc3cc(C(C)=O)ccc3OCC)nc(C3CC3)nc21	26µM*	21µM*	·	-6%	2%	8
Cc1ccc(NC(=O)CCS(=O)(=O)c2cc(Br)cc3c2N(C(=O)C2CC2)CC3)cc1	0%	12%	·	·	·	·
Cc1[nH]c2c(ccc3cccnc32)c1C	-27%	16%	15µM*	1%	0%	·
Cc1nc2ccc(NC(=O)c3cc(S(=O)(=O)N(C)c4ccccc4)ccc3Cl)cc2s1	1.8µM*	1.8µM*	-7%	?	-21%	29
CC(OC(=O)c1ccc(O)cc1)C(=O)Nc1ccc(Oc2ccccc2)cc1 (stereo not given)	21µM*	?	-2%	-4%	-12%	-16
Cc1nnc(SCc2nc3ccccc3[nH]2)s1	-13%	3%	?	6%	10%	-4
Cc1ccc(NC(=O)COc2cccc(Oc3ccccc3)c2)cc1S(=O)(=O)N1CCOCC1	?	?	?	-10%	-11%	18
